# Among all 310,000 compounds or so, about 14,000 (4.5%) showed an effect of 50% or more. Effects have a minus sign here. The list comes from a sample in which strong results are over-represented; it also holds similar structures and randomly drawn compounds.
# Molecular target: human ether-à-go-go-related gene (hERG) potassium channel (human, UniProt Q12809)
# Assay: primary screen, population patch clamp on CHO cells stably expressing hERG; higher = less effect of the substance
# 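Further: peak tail current of the secondary pulse compared with the same well before compound.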
# Chain of human ether-à-go-go-related gene (hERG) potassium channel (Q12809 whole entry, looked up): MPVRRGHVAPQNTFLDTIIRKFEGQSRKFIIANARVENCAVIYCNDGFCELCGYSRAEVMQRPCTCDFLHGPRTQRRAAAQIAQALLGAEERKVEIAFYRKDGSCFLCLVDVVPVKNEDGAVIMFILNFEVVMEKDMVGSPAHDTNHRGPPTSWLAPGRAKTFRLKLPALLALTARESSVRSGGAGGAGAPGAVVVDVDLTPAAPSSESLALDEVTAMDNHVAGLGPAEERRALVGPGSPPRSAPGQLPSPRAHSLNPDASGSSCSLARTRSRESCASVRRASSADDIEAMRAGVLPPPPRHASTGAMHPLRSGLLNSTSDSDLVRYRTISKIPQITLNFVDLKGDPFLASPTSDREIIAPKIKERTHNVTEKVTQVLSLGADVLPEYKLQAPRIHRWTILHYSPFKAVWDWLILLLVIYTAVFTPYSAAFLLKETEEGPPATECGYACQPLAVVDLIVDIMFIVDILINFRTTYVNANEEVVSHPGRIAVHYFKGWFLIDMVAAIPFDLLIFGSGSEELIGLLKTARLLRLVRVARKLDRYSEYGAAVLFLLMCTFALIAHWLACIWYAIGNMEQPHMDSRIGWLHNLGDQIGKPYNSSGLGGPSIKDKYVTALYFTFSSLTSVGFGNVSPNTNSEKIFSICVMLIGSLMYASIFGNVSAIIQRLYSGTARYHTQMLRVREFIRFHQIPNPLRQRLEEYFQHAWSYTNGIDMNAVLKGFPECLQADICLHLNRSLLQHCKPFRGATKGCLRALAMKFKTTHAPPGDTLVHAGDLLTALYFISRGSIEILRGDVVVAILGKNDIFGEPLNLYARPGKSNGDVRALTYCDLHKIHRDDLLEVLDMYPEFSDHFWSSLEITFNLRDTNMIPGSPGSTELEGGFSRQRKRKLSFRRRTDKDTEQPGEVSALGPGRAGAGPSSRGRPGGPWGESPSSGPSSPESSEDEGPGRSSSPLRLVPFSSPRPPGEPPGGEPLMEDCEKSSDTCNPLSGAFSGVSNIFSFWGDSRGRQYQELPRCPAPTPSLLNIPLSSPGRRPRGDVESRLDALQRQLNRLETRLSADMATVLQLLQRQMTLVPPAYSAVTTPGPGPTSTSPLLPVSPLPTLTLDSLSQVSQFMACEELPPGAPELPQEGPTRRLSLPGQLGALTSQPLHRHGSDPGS
row,SMILES,"hERG current change (%, negative = inhibition) at 10uM"
1,C=CCc1ccccc1OCC(O)CN(C(C)C)C(C)C.Cl (centres unmarked),-59.2%
2,Cc1ccc(-n2c(C)nnc2SCC(=O)N(C)C2CCS(=O)(=O)C2)cc1 (centres unmarked),12.9%
3,COc1ccc(C(=O)c2ccccc2Cl)cc1,-34.5%
4,COc1ccc(N2CCN(CC(=O)Nc3ccc(SC(F)F)cc3)CC2)cc1,-76.6%
5,c1ccc(Cc2noc(CN3CCN(CCOc4ccccc4)CC3)n2)cc1,-40.9%
6,Cc1cccc(C(=O)NC2CCN(C(=S)NCc3ccco3)CC2)c1,-46.7%
7,Cc1ccc(N(C(=O)c2snc(C(N)=O)c2N)C(C(=O)NCC2CCCO2)c2c[nH]c3ccccc23)cc1 (centres unmarked),-6.36%
8,CC(C)N(C(=O)c1sc2cc([N+](=O)[O-])ccc2c1Cl)C(C)C,-13.4%
9,O=C(COc1ncnc2cc([N+](=O)[O-])ccc12)NC1CCCCC1,-2.76%
10,NC(=O)c1ccccc1-c1nc(-c2ccccc2)no1,-76.5%
11,COc1ccc(C(=O)Nc2nc(C)c(C(C)=O)s2)cc1S(=O)(=O)N1CCOCC1,0.765%
12,O=C(NCCS(=O)(=O)N1CCN(c2ccccc2F)CC1)c1ccc(Br)cc1,4.45%
13,Cc1cccc(NC(=O)CN(C)CC(=O)NC(c2ccccc2)c2ccccc2)c1C,-30.5%
14,Fc1ccc(CSc2nnc(-c3cnccn3)n2Cc2ccco2)cc1,-52.2%
15,CCOc1ccccc1/C=C/c1onc(C)c1S(=O)(=O)N1CCC(C(=O)N(CC)CC)CC1,-3.33%
16,O=C(COC(=O)c1ccco1)NCc1cccs1,12.4%
17,NC(=O)C1CCN(c2oc(/C=C/c3ccc(F)cc3)nc2S(=O)(=O)c2ccccc2)CC1,5.52%
18,COc1ccccc1NC(=O)CSc1nnc(C)n1CCc1ccccc1,-14.3%
19,CN(CC(=O)Nc1c(Cl)cccc1Cl)C(=O)CC1OC(=O)c2ccccc21 (centres unmarked),-2.8%
20,Cc1ccc2nc(SCc3ccc([N+](=O)[O-])cc3)nc(C)c2c1,0.901%
21,O=C(CCN1CCN(S(=O)(=O)c2ccc(Cl)cc2)CC1)Nc1ccccc1F,-6.18%
22,CC1CCc2sc(C(=O)NCC(C)(C)N3CCOCC3)cc2C1 (centres unmarked),-32.6%

row,SMILES,"hERG current change (%, negative = inhibition) at 10uM"
1,CN(C)CCNc1cnn(-c2ccccc2)c(=O)c1Cl,14.2%
2,CCOC(=O)c1cnc2c(C)cc(C)cc2c1Nc1ccc(S(=O)(=O)Nc2ncccn2)cc1,-0.317%
3,COc1ccccc1C(C#N)N1N=C(C)CC1c1ccccc1 (centres unmarked),1.69%
4,COc1cc(O)oc1C=Nc1ccccc1,-18.3%
5,CC1CCN(c2ccccc2NC(=O)c2ccc(C#N)cc2F)CC1,5.07%
6,CCOc1ccccc1NC(=O)[C@@H](NC(=O)c1ccccc1F)C(C)C,-6.35%
7,COc1cc2nc(N(CCCN(C)C)C(=O)c3ccc(S(=O)(=O)N(C)C4CCCCC4)cc3)sc2cc1OC.Cl,-51.6%
8,Cn1c(N2CCN(C(=O)Nc3ccc(C(F)(F)F)cc3)CC2)nc2ccccc21,-41.3%
9,Nc1nc(CSc2ncccn2)nc(Nc2ccccc2)n1,1.55%
10,O=C1Nc2cc(C(=O)NCCCN3CCOCC3)ccc2S/C1=C/c1ccccc1F,-29.8%
11,O=C(c1ccc(-c2ccccc2)c(F)c1)C1CCCN(CCCn2cccn2)C1 (centres unmarked),-69.6%
12,COc1ccc(CCn2c(C(C)C)nc3c(c(=O)c4ccccc4n3C)c2=O)cc1,-30%
13,CSc1ccc(CN2CCN(Cc3ccc([N+](=O)[O-])cc3)CC2)cc1.O=C(O)C(=O)O,-78.1%
14,CCN(CC)C(=O)C1CCCN(C(=O)CCn2nnnc2CN2CCOCC2)C1 (centres unmarked),17.7%
15,O=C(Nc1nc2ccccc2[nH]1)c1ccc(Cl)c([N+](=O)[O-])c1,0.857%
16,Cc1cc(NC(=O)COC(=O)C(C)Oc2ccc(Cl)cc2Cl)no1 (centres unmarked),12.2%
17,O=C1COc2ccc(-c3n[nH]c(=O)c4ccccc34)cc2N1,-2.91%
18,Cc1nc(N)c(C#N)c(-c2ccccc2)c1C,-10.4%
19,COc1cc(C(=O)Nc2ccc3c(c2)ncn3C(C)(C)C)cc(OC)c1OC,9.04%
20,C=CCn1c(SCc2cccc(F)c2)nc2cc(C(=O)N3CCC(C(N)=O)CC3)ccc2c1=O,-34.7%
21,Cc1ccc(OCC(=O)Nc2ccc(S(=O)(=O)Nc3ccccn3)cc2)cc1C,24.4%
22,Cc1ccc(CNS(=O)(=O)c2cc(F)ccc2CN2C(=O)c3cccnc3C2=O)o1,-9.97%

# — PMC4336329 (PLoS ONE, 2015)
